This is an account of results in PubChem BioAssay AID777 (Sanford-Burnham Center for Chemical Genomics, 2007).

In all, about 96,000 compounds went through this assay and about 19,000 (20%) were called active. Only a sample is shown. A number with no mark means an inactive call.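 Rule for the calls: active = blocking of liver enzyme CYP2C9 beyond about 50% at 5 µM (limit read from the data); inactive = the rest.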

A word on the inhibition: it is the drop in the measured response relative to a control, in per cent.

Chain of Cytochrome P450 2C9 (Homo sapiens) (P11712 whole entry, looked up): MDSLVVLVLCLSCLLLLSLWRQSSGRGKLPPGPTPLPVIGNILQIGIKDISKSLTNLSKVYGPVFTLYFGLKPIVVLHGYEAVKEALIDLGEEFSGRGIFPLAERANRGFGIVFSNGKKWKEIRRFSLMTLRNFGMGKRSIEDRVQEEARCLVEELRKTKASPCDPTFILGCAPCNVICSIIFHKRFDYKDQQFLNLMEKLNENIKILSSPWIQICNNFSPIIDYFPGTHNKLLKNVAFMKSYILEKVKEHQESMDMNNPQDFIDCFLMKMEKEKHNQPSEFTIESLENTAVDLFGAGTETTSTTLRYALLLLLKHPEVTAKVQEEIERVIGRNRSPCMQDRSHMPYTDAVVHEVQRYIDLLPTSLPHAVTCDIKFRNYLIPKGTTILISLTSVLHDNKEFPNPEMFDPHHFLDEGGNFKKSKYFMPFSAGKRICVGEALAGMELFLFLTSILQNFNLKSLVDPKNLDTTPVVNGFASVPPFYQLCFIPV

This test concerns the target Cytochrome P450 2C9 (Homo sapiens) (UniProt P11712). The experiment in a line: blockers of cytochrome P450 2C9 activity – biochemical, luminescence, ADME assay, primary screen (AID 777). The settings on record: CYP2C9 Supersomes, luciferin-H conversion, at 5 µM, stronger effect = higher value.
In the case of `Cn1c(NC(=O)c2ccco2)c(-c2ccccc2Cl)c(=O)c2ccccc21`, the inhibition was -3.7%.

Turning to `Cc1ccc(-c2csc3nnc(SCC(=O)NCc4ccco4)n23)cc1`, the inhibition is 40.9%.

Turning to `Cc1ccc(C)c(NS(=O)(=O)c2cc(Br)cnc2N)c1`, the inhibition is 63.5% (active).

`CCOc1ccc(-c2nnc(-c3ccco3)o2)cc1`: the inhibition was 31.6%.

As to `O=C(Cn1c(=O)n(Cc2ccco2)c(=O)c2ccccc21)NCC1CCCO1` (stereo unspecified), the inhibition is 57.3% (active).

As for `CCC(C)NC(=O)c1c(N)n(/N=C/c2cccs2)c2nc3ccccc3nc12` (stereo unspecified), the inhibition was 17.2%.

Turning to `CCCNC(=O)NCc1ccc(N2CCCC2=O)cc1`, the inhibition was 17.2%.

Turning to `Cc1nn(CC(=O)Nc2ccc3c(c2)nc(CN2CCCCC2)n3C)c(=O)c2ccccc12`, the inhibition is 16.1%.

Regarding `O=C(NCCCN1CCOCC1)c1cc2c(s1)CCC2`, the inhibition was -6.3%.

Regarding `Cc1cc(NC(=O)CCC(=O)N(c2ccccc2)C(C(=O)NC2CCCC2)c2ccncc2)no1` (stereo unspecified), the inhibition was 55.9% (active).

Turning to `CCOc1ccccc1N(CC(=O)Nc1ccccc1C(=O)OC)S(C)(=O)=O`, the inhibition is 6.7%.

With `Cc1cc(C)nc(N2C(=O)CC(Cc3ccccc3)C2=O)n1` (stereo unspecified), the inhibition is -14%.

`Fc1ccc(-c2nnc(CSc3nnc(-c4ccc5c(c4)OCO5)o3)o2)cc1`: the inhibition was -13.3%.

Turning to `CCS(=O)(=O)N1CCN(C(=O)c2cccs2)CC1`, the inhibition was 10%.

Regarding `CCOC(=O)N1CCN(S(=O)(=O)c2cc(Br)cc3c2N(C(=O)C2CC2)CC3)CC1`, the inhibition was 50.2% (active).

As to `Cc1nc([N+](=O)[O-])nn1C12CC3CC(CC(Br)(C3)C1)C2`, the inhibition is 18.8%.

On to `Cc1nn(-c2ccccn2)c2c1C(c1ccncc1)C1=C(CC(C)(C)CC1=O)N2` (stereo unspecified), for which the inhibition was 79.7% (active).

As for `C=CCn1c(N)c(C(=O)OCC(C)C)c2nc3ccccc3nc21`, the inhibition is 28.3%.

On to `Nc1nnc(C2CCCC2)s1`, for which the inhibition is 7.5%.

As to `CCCN1Cc2cccc(C(=O)Nc3ccc(S(=O)(=O)N4CCCCCC4)cc3)c2C1=O`, the inhibition is 38%.

With `Oc1ccc(Cl)cc1/C=N/c1nc2ccccc2[nH]1`, the inhibition was -15.4%.

As for `OCCNc1nc2ccccc2n1-c1ncnc2sc3c(c12)CCC3`, the inhibition was 16.9%.

Take `CC1CCN(C(=O)Cn2cc(C(=O)c3ccco3)c3ccccc32)CC1`: the inhibition was 28.3%.

As for `Cc1ccc(S(=O)(=O)N(C)CC(=O)N2CCc3ccccc32)cc1`, the inhibition is -132%.

For `Cc1ccc(-n2nc(N)c3c(=O)oc(N(C)C)nc32)cc1`, the inhibition is 11.3%.

Take `COc1cc(OC)c(-n2c(C)cc(C=O)c2C)cc1Cl`: the inhibition is 16.9%.

On to `O=c1[nH]n(-c2cccc(Cl)c2)c2ncccc12`, for which the inhibition was -10.7%.

Take `CCOC(=O)CSc1nc2c(c(=O)n(C)c(=O)n2C)n1Cc1ccccc1F`: the inhibition is 60.5% (active).

Regarding `CCOC(=O)N1CCN(C(=O)c2n[nH]c(=O)c3ccccc23)CC1`, the inhibition was -4.2%.

As for `CCOc1ccc2nc(N3CCCN(C(=O)Nc4ccccc4C)CC3)c(C#N)cc2c1`, the inhibition was 98.1% (active).

Consider `O=c1cc(CO)oc(CN2CCC(Cc3ccccc3)CC2)c1O`, for which the inhibition is 4.2%.

On to `COCCCNCC(=O)Nc1sc(C)c(C)c1C(=O)OC`, for which the inhibition was 39.5%.

As to `Cc1ccsc1C(C(=O)NC1CCCCC1)N(C(=O)Cc1cccs1)C1CC1` (stereo unspecified), the inhibition was 18.5%.

On to `CC(C)NC(=O)CSc1ccccc1C(=O)NCc1ccc2c(c1)OCO2`, for which the inhibition was 16.9%.

For `CCC(=O)Nc1cccc(NC(=O)CSc2nnnn2C2CCCC2)c1`, the inhibition is 16.4%.

On to `O=C(c1cccs1)N1CCCC(c2nc(-c3ccc(F)cc3)no2)C1` (stereo unspecified), for which the inhibition was 76.9% (active).

For the compound `CC(=O)c1c(N)n(C)c(=O)n(C)c1=O`, the inhibition was 21.6%.

Consider `COc1cccc(-n2cc(C(=O)O)c3ccccc3c2=O)c1`, for which the inhibition was 0.5%.

With `Cc1cc(C)cc(NC(=O)C2CCN(c3nc(C)cc(C)n3)CC2)c1`, the inhibition is 15.4%.

With `Cc1c(NC(=O)CSc2cccc3cccnc23)c(=O)n(-c2ccccc2)n1C`, the inhibition is -25.5%.

On to `CCCCSc1nc2c(c(=O)n1CC)SC(C)C2` (stereo unspecified), for which the inhibition was 51.2% (active).

For the compound `COc1ccc(C(=O)Oc2cc(/C=N/NS(=O)(=O)c3ccc(C)cc3)ccc2OC)cc1`, the inhibition was 29.8%.

With `COc1cccc(N=c2oc3c(C)ncc(CO)c3cc2C(N)=O)c1`, the inhibition was 11.4%.

Turning to `O=C(CSc1ncn[nH]1)Nc1ccnc2ccccc12`, the inhibition was 35.2%.

Take `COc1ccc2nc(NC3=NCN(CC4CCCO4)CN3)nc(C)c2c1` (stereo unspecified): the inhibition was 1.3%.

As to `CCOc1ccccc1Nc1nnc(SCc2ccc(C(=O)OC)o2)s1`, the inhibition is -73.5%.

As to `COc1ccc(C2=NO[C@@H]3C(=O)N(Cc4ccccc4)C(=O)[C@H]23)cc1OC`, the inhibition is 47%.

Regarding `COc1ccc(-n2nnnc2SCC(=O)Nc2ccccc2)cc1`, the inhibition was -7.3%.

On to `COc1ccccc1Oc1ccc(S(=O)(=O)Nc2cccnc2)cc1`, for which the inhibition was 84.9% (active).

For `CCOc1c(Cl)cc(/C=N/O)cc1OC`, the inhibition was -30%.

Consider `COc1cccc(N2CCN(C3CC(=O)N(c4ccc(Cl)cc4)C3=O)CC2)c1` (stereo unspecified), for which the inhibition is 11.2%.

Turning to `NC(=O)c1ccsc1NC(=O)c1ccco1`, the inhibition was 61.4% (active).

Consider `Cc1cccc(NC(=O)C2CCN(S(=O)(=O)c3cccc4cccnc34)CC2)c1`, for which the inhibition is -180%.

Turning to `CC(=O)Nc1ccc(NS(=O)(=O)c2cc(C)sc2C)cc1`, the inhibition was 56.5% (active).

On to `CC(C)CNC(=S)NNC(=O)c1ccccc1OC(F)F`, for which the inhibition was 3.6%.

Consider `Cc1cc(C(=O)OCC(=O)NCc2ccco2)c(C)n1-c1ccccc1`, for which the inhibition was 42.1%.

As for `C=CCNc1nc(C)nc(OC)n1`, the inhibition is -13.4%.

Take `CC(C)C(=O)N1CCN(c2nc(-c3ccccc3)c3c(c2C#N)CC(C)(C)OC3)CC1`: the inhibition was 97.1% (active).

As for `O=C(NCc1ccco1)c1cc2sccc2n1Cc1ccc(F)cc1`, the inhibition was 60.8% (active).

As for `CC1(C)CC(=O)c2cc(OCC(=O)NCC3CCCO3)ccc2O1` (stereo unspecified), the inhibition is 18.5%.

As to `O=C(NC1CCC(O)CC1)c1ccc(S(=O)(=O)NCc2ccco2)cc1` (stereo unspecified), the inhibition is 5%.

As to `O=C(Cn1nnc(-c2ccc(CN3CCOCC3)cc2)n1)NC1CCCCC1`, the inhibition is 25.3%.

As to `Cc1c(CCO)c(=O)[nH]n1C(=O)c1c(F)cccc1F`, the inhibition was -4.2%.

Turning to `COc1ccc2c(c1)OC(O)(C(F)(F)C(F)F)CC2=O` (stereo unspecified), the inhibition was 78.5% (active).

Turning to `CC1(C)Cc2c(C#N)c(SCc3nc4ccccc4[nH]3)nc(N3CCOCC3)c2CO1`, the inhibition was 96.2% (active).

In the case of `O=S(=O)(O)CCN1CCOCC1`, the inhibition was 1.4%.

Regarding `CC1CCCCC1NC(=O)C1CCCN1S(=O)(=O)c1cccc2nsnc12` (stereo unspecified), the inhibition was 21.2%.

Take `Cc1cc(SCC(=O)c2ccccc2)nc(SCC(=O)c2ccccc2)n1`: the inhibition is 66.3% (active).

On to `CC(=O)Oc1ccc(C)cc1N1C(=O)c2ccc(C(=O)O)cc2C1=O`, for which the inhibition was -17.9%.

With `CC1=NN(C(C)C)C(=O)C1`, the inhibition is 12.8%.

For the compound `Cc1sc(NC(=O)C2C3CCC(O3)C2C(=O)O)c(C(=O)OC(C)C)c1-c1ccc(Cl)cc1` (stereo unspecified), the inhibition is 9.3%.

Take `CCCS(=O)(=O)N1CCCC(C(=O)N2CCN(c3ccccc3)CC2)C1` (stereo unspecified): the inhibition was -1.6%.

As to `S=C1SCN(CCN2CCOCC2)CN1Cc1ccccc1`, the inhibition was 22.3%.

For the compound `O=C(CSc1nnc(-c2cccnc2)n1Cc1ccco1)c1ccc(Cl)cc1`, the inhibition is 23.6%.

Regarding `Cc1ccnc(N2CCC(C(=O)NC3CCCCCC3)CC2)n1`, the inhibition is -45.1%.

With `O=C(Nc1ccncc1)c1c(F)cccc1F`, the inhibition is 40.2%.

Turning to `N#CC1=C(N)OC2=C(C(=O)CCC2)C1C1CC=CCC1` (stereo unspecified), the inhibition was 37.1%.

For `CCCCCn1c(SCCC(C)C)nc2c1c(=O)[nH]c(=O)n2C`, the inhibition was 10.1%.

For the compound `Cc1ccc(-c2nc(CS(=O)CC(=O)NC3CCCC3)c(C)o2)cc1` (stereo unspecified), the inhibition is 53% (active).

For `O=C(CN1CCSCC1)N/N=C/c1ccc(F)cc1`, the inhibition was 17.1%.

As for `Cc1cc2cc3c(cc2nc1SCC(=O)Nc1c(C)cccc1C)CCC3`, the inhibition was 61.6% (active).

For `Cc1nc2nc(COc3ccccc3)[nH]n2c(=O)c1Cc1ccccc1`, the inhibition is 17.5%.

Consider `O=C1CCCc2c1nc(-c1cccc(Cl)c1)n2O`, for which the inhibition is 11.3%.

Consider `CCN1CCN(c2c(Cl)cccc2NC(=O)c2ccc(Br)o2)CC1`, for which the inhibition was 64.7% (active).

On to `Cc1ccc2[nH]c3c(c2c1)CN(C(=O)CN1CCN(c2ccccc2)CC1)CC3`, for which the inhibition was 30.7%.

Regarding `CCCCSc1[nH]c(=O)c(C(=O)OCC)cc1C#N`, the inhibition is 19.4%.

In the case of `CC(=O)c1c(C)c[nH]c1C`, the inhibition was -23.3%.

On to `Cc1oc2nc(SCC(=O)NCc3cccnc3)nc(N)c2c1C`, for which the inhibition is 14.4%.

For the compound `COC(=O)c1sccc1NC(=O)CCC1CCCC1`, the inhibition is -11.7%.

With `Cc1ccc(C2CC(c3cccc(Br)c3)n3nc(N)nc3N2)cc1` (stereo unspecified), the inhibition is 5.1%.

Turning to `COc1ccc2c(c1OC)C(=O)OC2Nc1nc(-c2ccccc2)cs1` (stereo unspecified), the inhibition is 8.8%.

With `Cc1ccc(C2C(C#N)C(C#N)N3CCCN23)cc1` (stereo unspecified), the inhibition is -8.1%.

In the case of `Cc1ccc(C(c2sc3nc(C)nn3c2O)N2CCN(c3ccccc3)CC2)cc1` (stereo unspecified), the inhibition was 36%.

Regarding `COC(=O)c1cc(Cl)c(NC(=O)c2ccco2)cc1OC`, the inhibition is -135%.

With `CC(=NCc1ccco1)C1=C(O)c2ccccc2C1=O`, the inhibition is 78.9% (active).

`Cc1ccc(/C=N/NC(=O)Cn2nc(C)c(Br)c2C)o1`: the inhibition is 23.7%.
